Reference: PubChem BioAssay
A number with no mark means an inactive call. Active and inactive are the calls of the source.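 How the source made its calls, unless noted: active means binding below the plate cutoff, the plate median minus 3 SD, with a reading above zero; inconclusive means below the plate cutoff but reading exactly zero; inactive means the rest.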

System: not listed separately
Experiment: yeast V-ATPase proton transport modulators, S. cerevisiae, pHLuorin, HTS validation (AID 504600; in the data active means response above about 15%;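 further: plate controls were DMSO for no effect and reference compound for full effect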)
Settings: S. cerevisiae pHLuorin cytosolic pH, at 10 µM, hits give high values

Row | SMILES | response
1 | Cc1ccc2[nH]c3c(c2c1)CN(C)CC3 | -3.83%
2 | COc1ccc2[nH]c3c(c2c1)CCn1c-3nc2ccccc2c1=O | 11.4%
3 | CC(=O)O[C@H]1CSC[C@H]1NC(=O)c1ccccc1 | -9.38%
4 | CC(=O)Oc1ccc2occ(/C=N/c3cc(=O)[nH]c(=S)[nH]3)c(=O)c2c1 | -8.27%
5 | O=C(O)CCSc1nc2ccccc2s1 | -1.68%
6 | CCOc1ccc(C(=O)/C=C/c2cc(OC)c(OC)c(OC)c2)cc1 | 1.41%
7 | COC(=O)c1cc(OC)c(OC)c(OC)c1[N+](=O)[O-] | 39.5% (active)
8 | COC(=O)c1[nH]c2ccccc2c1NC(=O)CN1CCN(C/C=C/c2ccccc2)CC1 | 3.35%
9 | Cc1ncc([N+](=O)[O-])n1CC(C)O (stereo not drawn) | -2.48%
10 | Clc1ccccc1CN1CCc2sccc2C1 | 0.39%
11 | CC[C@]1(O)C[C@@H]2CN(CCc3c([nH]c4ccccc34)[C@@](C(=O)OC)(c3cc4c(cc3OC)N(C)[C@H]3[C@@](O)(C(=O)OC)[C@H](OC(C)=O)[C@]5(CC)C=CCN6CC[C@]43[C@@H]65)C2)C1 | 1.26%
12 | O=C(CCCN1CC=C(n2c(=O)[nH]c3ccccc32)CC1)c1ccc(F)cc1 | -6.07%
13 | CCOc1cccc(N2C(=O)CC(N(CCc3ccc(OC)c(OC)c3)C(=O)CC)C2=O)c1 (stereo not drawn) | -1.88%
14 | COC(=O)C1=C(C)NC(C)=C(C(=O)OC)C1c1ccccc1[N+](=O)[O-] | -7.73%
15 | CC(COc1ccccc1)NC(C)C(O)c1ccc(O)cc1 (stereo not drawn) | -3.92%
16 | COc1ccc2oc(=O)c(-c3nc(C)cs3)cc2c1 | -3.63%
17 | CC(=O)Oc1cc(C(C)C)c(OCCN(C)C)cc1C | 8.27%
18 | O=C(NNC(=O)c1cccs1)c1ccco1 | 8.92%
19 | CC(C)Oc1ccc(C(CC(=O)O)c2ccc(F)cc2)cc1 (stereo not drawn) | 3.61%
20 | Cc1ccccc1-c1coc2cc(O)ccc2c1=O | 0.4%

Row | SMILES | response
21 | CCN(CC)CCOC(=O)C1(C2CCCCC2)CCCCC1 | 1.87%
22 | NC(=O)OCC(COC(N)=O)c1ccccc1 | -9.57%
23 | CC(C)[N+]1(C)[C@@H]2CC[C@H]1CC(OC(=O)C(CO)c1ccccc1)C2 (stereo partly drawn) | 2.53%
24 | Cc1ccccc1OCCSc1nc2ncnc(N)c2[nH]1 | 3.1%
25 | CC(=O)NCCCCCCNC(C)=O | 6%
26 | CCN(Cc1ccncc1)Cc1nc(Cc2ccccc2Cl)no1 | 2.76%
27 | CCOC(=O)NN1C(=O)c2ccccc2NC1c1ccc(OC)c(OC)c1 (stereo not drawn) | -6.37%
28 | COc1ccc2c(c1)c(CC(=O)O)c(C)n2C(=O)c1ccc(Cl)cc1 | 9.1%
29 | CC1=CC2(O)OCCN(CCO)C2=CC1=O (stereo not drawn) | -1.28%
30 | Cc1ccccc1C(OCCN(C)C)c1ccccc1 (stereo not drawn) | 9.28%
31 | COC1(C)CC2C(CC1OC(=O)c1cc([N+](=O)[O-])cc([N+](=O)[O-])c1)C2(C)C (stereo not drawn) | 3.54%
32 | O=C1OC(c2ccc(O)cc2)(c2ccc(O)cc2)c2ccccc21 | -0.84%
33 | Cn1c(=O)c2c(ncn2CC(O)CO)n(C)c1=O (stereo not drawn) | -0.09%
34 | Cc1cnc(C(=O)N2CCCC(C(=O)c3ccc(Cl)cc3C)C2)cn1 (stereo not drawn) | 2.89%
35 | CN(C)C(=O)C12CCC(C)(c3nc4ccccc4nc31)C2(C)C (stereo not drawn) | 1.66%
36 | CCOC(=O)c1ccc(N2C(=O)C(CC(N)=O)N(CCc3ccc(OC)c(OC)c3)C2=S)cc1 (stereo not drawn) | 1.03%
37 | Cc1cnc(C(=O)NCCc2ccc(S(=O)(=O)NC(=O)NC3CCCCC3)cc2)cn1 | -3.18%
38 | COc1cccc2c1C(=O)O/C2=C/c1ccc2c(c1)OCO2 | -7.76%
39 | COc1ccc(C2N3CC4(C)CN2CC(C)(C3)C4)cc1OC (stereo not drawn) | 2.37%

System: anti-desmoglein-3 scFv antibody binding to human DSG3
Experiment: inhibitors of anti-DSG3 scFv binding to DSG3, pilot screen, biochemical, validation compound set, bead-based, flow cytometry (AID 588368);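 further: signal is the median channel fluorescence of bead-bound GFP antibody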
Settings: Protein G beads, DSG3-Fc, scFv-GFP binding, at 10 µM, hits give low values

Row | SMILES | binding (% of control)
40 | Cc1ccc2[nH]c3c(c2c1)CN(C)CC3 | 105%
41 | COc1ccc2[nH]c3c(c2c1)CCn1c-3nc2ccccc2c1=O | 97.2%
42 | CC(=O)O[C@H]1CSC[C@H]1NC(=O)c1ccccc1 | 102%
43 | CC(=O)Oc1ccc2occ(/C=N/c3cc(=O)[nH]c(=S)[nH]3)c(=O)c2c1 | 103%
44 | O=C(O)CCSc1nc2ccccc2s1 | 101%
45 | CCOc1ccc(C(=O)/C=C/c2cc(OC)c(OC)c(OC)c2)cc1 | 104%
46 | COC(=O)c1cc(OC)c(OC)c(OC)c1[N+](=O)[O-] | 99%
47 | COC(=O)c1[nH]c2ccccc2c1NC(=O)CN1CCN(C/C=C/c2ccccc2)CC1 | 108%
48 | Cc1ncc([N+](=O)[O-])n1CC(C)O (stereo not drawn) | 100%
49 | Clc1ccccc1CN1CCc2sccc2C1 | 102%
50 | CC[C@]1(O)C[C@@H]2CN(CCc3c([nH]c4ccccc34)[C@@](C(=O)OC)(c3cc4c(cc3OC)N(C)[C@H]3[C@@](O)(C(=O)OC)[C@H](OC(C)=O)[C@]5(CC)C=CCN6CC[C@]43[C@@H]65)C2)C1 | 111%
51 | O=C(CCCN1CC=C(n2c(=O)[nH]c3ccccc32)CC1)c1ccc(F)cc1 | 104%
52 | CCOc1cccc(N2C(=O)CC(N(CCc3ccc(OC)c(OC)c3)C(=O)CC)C2=O)c1 (stereo not drawn) | 100%
53 | COC(=O)C1=C(C)NC(C)=C(C(=O)OC)C1c1ccccc1[N+](=O)[O-] | 104%
54 | CC(COc1ccccc1)NC(C)C(O)c1ccc(O)cc1 (stereo not drawn) | 100%
55 | COc1ccc2oc(=O)c(-c3nc(C)cs3)cc2c1 | 92.6%
56 | CC(=O)Oc1cc(C(C)C)c(OCCN(C)C)cc1C | 95.2%
57 | O=C(NNC(=O)c1cccs1)c1ccco1 | 102%
58 | CC(C)Oc1ccc(C(CC(=O)O)c2ccc(F)cc2)cc1 (stereo not drawn) | 96.7%
59 | Cc1ccccc1-c1coc2cc(O)ccc2c1=O | 99.1%

Row | SMILES | binding (% of control)
60 | CCN(CC)CCOC(=O)C1(C2CCCCC2)CCCCC1 | 101%
61 | NC(=O)OCC(COC(N)=O)c1ccccc1 | 103%
62 | CC(C)[N+]1(C)[C@@H]2CC[C@H]1CC(OC(=O)C(CO)c1ccccc1)C2 (stereo partly drawn) | 102%
63 | Cc1ccccc1OCCSc1nc2ncnc(N)c2[nH]1 | 96.7%
64 | CC(=O)NCCCCCCNC(C)=O | 94.1%
65 | CCN(Cc1ccncc1)Cc1nc(Cc2ccccc2Cl)no1 | 101%
66 | CCOC(=O)NN1C(=O)c2ccccc2NC1c1ccc(OC)c(OC)c1 (stereo not drawn) | 102%
67 | COc1ccc2c(c1)c(CC(=O)O)c(C)n2C(=O)c1ccc(Cl)cc1 | 102%
68 | CC1=CC2(O)OCCN(CCO)C2=CC1=O (stereo not drawn) | 102%
69 | Cc1ccccc1C(OCCN(C)C)c1ccccc1 (stereo not drawn) | 98.7%
70 | COC1(C)CC2C(CC1OC(=O)c1cc([N+](=O)[O-])cc([N+](=O)[O-])c1)C2(C)C (stereo not drawn) | 99.3%
71 | O=C1OC(c2ccc(O)cc2)(c2ccc(O)cc2)c2ccccc21 | 103%
72 | Cn1c(=O)c2c(ncn2CC(O)CO)n(C)c1=O (stereo not drawn) | 81.7%
73 | Cc1cnc(C(=O)N2CCCC(C(=O)c3ccc(Cl)cc3C)C2)cn1 (stereo not drawn) | 101%
74 | CN(C)C(=O)C12CCC(C)(c3nc4ccccc4nc31)C2(C)C (stereo not drawn) | 103%
75 | CCOC(=O)c1ccc(N2C(=O)C(CC(N)=O)N(CCc3ccc(OC)c(OC)c3)C2=S)cc1 (stereo not drawn) | 97.2%
76 | Cc1cnc(C(=O)NCCc2ccc(S(=O)(=O)NC(=O)NC3CCCCC3)cc2)cn1 | 104%
77 | COc1cccc2c1C(=O)O/C2=C/c1ccc2c(c1)OCO2 | 99.8%
78 | COc1ccc(C2N3CC4(C)CN2CC(C)(C3)C4)cc1OC (stereo not drawn) | 99%
